Compounds with a hit are over-represented: about 8.3% of the library has one in this group of screens.
HCMV inh: qHTS Assay for inhibitors of the human cytomegalovirus (HCMV). HFF cells, HCMV-luciferase reporter, 72 h; stronger effect = lower value. 410,000 compounds, 4.5% hits. activity change, negative = inhibition, % at 57.5 µM; in the data active = activity change below about -60%; inconclusive = no clear call, values can overlap the other calls; inactive = above about -39%
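Inhibition of viral replication was scored as loss of reporter luminescence in HFFs infected with HCMV-luciferase (MOI 1 PFU/cell) for 72 h; compounds tested at 2 doses, normalized to buffer and Salinomycin controls.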
FMDV antiviral: High Throughput Screening for Foot and Mouth Disease Virus Antivirals; FMDV antiviral cell-based qHTS; Potency, µM (highest dose often 57.9 µM), for the others: top-dose activity change, negative = inhibition, usual class: inhibitors; 410,000 compounds, 1.2% hits; AID 1159524, 2015; calls by dose curve; tested in HEK293T cells; also: read-out not given here; potency is read from the fitted curve at half-maximal effect; nearly all actives have a fitted effect of over 45% in size
LASV entry inh: qHTS for Inhibitors of binding or entry into cells for Lassa Virus; Potency, µM (top dose mostly 37.9 µM), without a hit: at the top dose activity change, negative = inhibition, actives largely listed as inhibitors; 300,000 compounds, 1.2% hits; Lassa virus pseudotype entry inhibition, cell reporter; calls by dose curve; tested in HEK293 cells; also: potency is read from the fitted curve at half-maximal effect; nearly all actives have a fitted effect of over 50% in size
Giardia FBPA inh: qHTS Assay for Inhibitors of Fructose-1,6-bisphosphate Aldolase from Giardia Lamblia. purified Giardia FBPA. 290,000 compounds, 0.71% hits. AID 2451, 2010. Potency, µM (doses to about 59.6 µM), without a hit: top-dose activity, negative = inhibition, most hits filed as inhibitors; also: potency is read from the fitted curve at half-maximal effect; nearly all actives have a fitted effect of over 55% in size
Target sequence (A8B2U2 whole entry, looked up): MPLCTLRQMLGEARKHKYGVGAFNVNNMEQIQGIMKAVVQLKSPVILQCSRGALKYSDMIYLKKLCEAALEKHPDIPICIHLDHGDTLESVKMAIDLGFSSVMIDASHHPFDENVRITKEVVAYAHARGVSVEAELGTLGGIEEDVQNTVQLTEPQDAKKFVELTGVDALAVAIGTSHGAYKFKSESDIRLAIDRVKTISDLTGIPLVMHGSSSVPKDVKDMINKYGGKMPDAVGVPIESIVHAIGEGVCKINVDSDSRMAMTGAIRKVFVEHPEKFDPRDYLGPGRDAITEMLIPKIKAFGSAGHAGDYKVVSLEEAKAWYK
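40 nM FBPA preincubated 10 min at RT with compound (up to 57.5 uM final), then substrate plus GAPDH/TPI/NAD/arsenate coupling and diaphorase/resazurin added. Fluorescence read after 20 min at RT, 525/598 nm.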
HCV inh: qHTS Assay for Inhibitors of Hepatitis C Virus (HCV); Huh7.5.1 HCVcc-Cre infection, luciferase reporter, 44 h; Potency, µM (highest dose often 41.8 µM), for inactives: at the top dose activity change, negative = inhibition, usual class: inhibitors; 340,000 compounds, 3.4% hits; AID 651820, 2012; also: potency is read from the fitted curve at half-maximal effect
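Compounds are dispensed onto cells plated 4 h earlier at 1,000 per well, with HCVcc-Cre virus (about 0.5 moi) added next. Following 44 h of culture, luminescent signal is measured for 15 sec after 15 min with substrate at room temperature.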
Marburg entry inh: qHTS for inhibitors of binding or entry into cells for Marburg Virus; 300,000 compounds, 1.8% hits; Potency, µM (series often up to 37.8 µM), for inactives: at the top dose activity change, negative = inhibition, hits mostly inhibitors; Marburg virus pseudotyped entry inhibition, cell reporter; calls by dose curve; tested in HEK293 cells; also: potency is read from the fitted curve at half-maximal effect
Starred values were filed as active, the others as inactive; ? = inconclusive; . = no result shown; ! = a repeat was not active; [ ] = remark or other dose. Unless noted, calls follow the shape of the dose curve; as a rule, active = well fitted curve in the direction sought with a large enough effect; inconclusive = small, poorly fitted or top-dose-only effect, or another doubt; inactive = no such curve, though single readings can be large; an effect the other way counts as inactive or inconclusive. % is scaled to controls: 0 for no effect and ±100 for the full control effect.

SMILES | HCMV inh | FMDV antiviral | LASV entry inh | Giardia FBPA inh | HCV inh | Marburg entry inh
COc1ccccc1NS(=O)(=O)c1cccc(NC(=O)c2ccc3ccccc3n2)c1 | -79.5* | 16.3% | ? | -6.7% | ? | ?
CCc1ccccc1N1C(=O)N(Cc2cccc(Cl)c2)c2ccccc2S1(=O)=O | -104.7* | ? | -23.1%[46.1 µM] | . | . | .
Cc1nc(NCc2ccc3nsnc3c2)sc1-c1ccn(C)n1 | . | 16.1% | . | . | . | .
CCCC(=O)NC(c1ccc(OC)cc1)c1ccc2cccnc2c1O (stereo not drawn) | -98.5* | -11.6% | ? | 9.4% | 3.16µM* | ?
COc1ccc(OCCNC(=O)c2ccccc2OCC(=O)N2CCCCC2)cc1 | 7.3 | -35.8% | -0.2% | 6.2% | ? | 3.3%
O=[N+]([O-])c1cc(S(=O)(=O)N2CCCCCC2)ccc1F | -97.2* | ? | ? | 10.8% | ? | 11.2µM*
O=C(N/N=C/c1ccccc1O)NC12CC3CC(CC(C3)C1)C2 | -30.1 | 9.7% | ? | 5.0% | -19.3% | ?
CC(C)(C)c1cc(/C=C2\NC(=O)NC2=O)cc(C(C)(C)C)c1O | -82.8* | -9.1% | . | 11.7% | ? | .
CN(C)CCNC(=O)c1cccc(-c2cnc3c(NC=O)cc(-c4cccs4)cn23)c1 | -87.4* | 12.9% | . | . | . | .
CC1=Nc2cc(C(=O)NCc3ccccc3Cl)ccc2Sc2c(C)ccc(C)c21 | -90.4* | -19.1% | ? | . | . | ?
CN1CCN(CCNC(=O)c2ccc3nc(-c4ccc(F)cc4)c(-c4ccc(F)cc4)nc3c2)CC1 | -33.2 | -25.8% | -26.3%[46.1 µM] | 12.2% | 2.24µM* | ?
CCCCSc1nc2c(cc1C#N)CCC2 | 14.7 | 19.3% | ? | 0.0% | 22.4µM* | -19.5%
O=C(Nc1ccc(N2CCN(C(=O)c3ccco3)CC2)cc1)c1ccc([N+](=O)[O-])cc1Cl | -2.9 | ? | . | . | ? | .
OC1CC2CCC(C1)N2CCCN1c2ccccc2Sc2ccc(Cl)cc21 (stereo not drawn) | -64.9* | -21.9% | -13.5%[46.1 µM] | . | ? | ?
CC(=O)N(C(C)=O)c1ncc2c([nH]c3ccccc32)c1C#N | -77.0* | -1.7% | -13.6% | -3.6% | -7.8% | ?
COc1ccc2c3c(n(C)c2c1)[C@@H](CO)N(C(=O)Cc1ccccn1)CC31CCN(C)CC1 | 0.0 | . | . | . | . | .
COc1ccccc1-c1nc2cc(C(=O)NC[C@H]3CCc4ccccc4O3)cc(NC(C)=O)c2n1C | . | -4.2% | . | . | . | .
COc1cc(NC(=O)Cn2nc(C(F)(F)F)c(Br)c2C)cc([N+](=O)[O-])c1 | -95.7* | 39.8µM* | -0.4% | 2.1% | -22.6% | ?
CCCc1nn2c(=O)cc(COC(=O)c3cccs3)nc2s1 | 16.6 | 0.1% | 13.2%[46.1 µM] | . | . | .
COc1ccc(NCc2cccn2-c2nnc(N3CCC(C)CC3)s2)c(OC)c1 | -21.2 | 2µM* | -2.2%[46.1 µM] | . | . | .
O=c1c2ccccc2nc(SCc2ccccc2Cl)n1Cc1ccccc1 | -26.1 | -12.5% | 10.6% | 2.5% | -21.7% | -2.5%
COc1cccc(C2C(C(=O)Nc3cccnc3)=C(C)Nc3nnnn32)c1OC (stereo not drawn) | -69.2* | 10.8% | -19.6% | -0.6% | -5.3% | ?
O=C1CCC=C1C(O)c1ccc(Cl)cc1 (stereo not drawn) | . | . | . | 0.4% | . | .
COc1ccc(OC)c(C2=Nn3c(nnc3-c3cc(OC)c(OC)c(OC)c3)SC2)c1 | 36.6 | -22.5% | -25.0%[14.3 µM] | ? | . | ?
Cc1cc2nn(-c3ccc(F)cc3)nc2cc1NC(=O)c1cc(Cl)ccc1Cl | 24.1 | 29.9% | 12.3%[46.1 µM] | . | . | ?
SMILES | HCMV inh | FMDV antiviral | LASV entry inh | Giardia FBPA inh | HCV inh | Marburg entry inh
CCC1=C2CC[C@H]3C(=O)N(c4ccccc4)C(=O)[C@H]3[C@H]2[C@@]2(Cc3ccccc3)C(=NCCc3c[nH]c4ccccc34)OC(=O)N2C1=O | . | . | . | -0.1% | . | .
CCOC(=O)c1cnc(-n2nc(C)cc2C)nc1Nc1ccc(N(C)C)cc1 | -5.2 | -16.6% | 7.3µM* | 4.6% | ? | ?
CCC(=O)Nc1ccc(N2CCN(C(=O)c3ccccc3C)CC2)cc1 | 22.2 | -5.4% | 7.0% | -20.4% | ? | 2.3%
C=NC(C(=O)NC1C(=O)N2C1SC(C)(C)C2C(=O)O)c1ccccc1 (stereo not drawn) | . | . | . | -15.4% | . | .
CCc1ccc2ncc3c(-c4ccccc4)nn(-c4ccccc4)c3c2c1 | -17.9 | -29.2% | -2.8%[46.1 µM] | . | . | -8.8%[46.1 µM]
O=C(Nc1ccc2oc(-c3ccccc3Cl)nc2c1)c1ncn[nH]1 | 125.5 | . | -15.0% | 3.5% | 2.4% | ?
O=C(Nc1ccc2oc(-c3cc(Br)ccc3Cl)nc2c1)c1ccc2ccccc2c1 | -93.5* | -11.5% | 1.1%[46.1 µM] | . | . | .
CC(=O)c1ccc(OCC(O)COc2ccc(C(C)=O)cc2)cc1 | -31.0 | . | 6.9% | -14.3% | ? | 0.5%
O=C(Nc1cccc(Cl)c1)Nc1csc([N+](=O)[O-])c1 | -97.4* | ? | ? | -13.1% | ? | ?
Cc1ccc(C(=O)N/C(=C\c2ccc(-c3cccc([N+](=O)[O-])c3)o2)C(=O)NCCCN2CCOCC2)cc1 | -62.2* | -22.2% | . | -14.8% | 10µM* | .
N#Cc1c(C(F)(F)F)cc(=O)n2c1[nH]c1ccccc12 | -96.0* | -5.9% | ? | -14.8% | ? | ?
COc1cc(NC(=O)N2CCC3(CC2)Nc2ccccc2-n2cccc23)cc(OC)c1OC | 34.7 | ? | -28.8%[46.1 µM] | . | . | .
CC(=O)N1CCc2c(sc(NC(=O)c3ccc([N+](=O)[O-])o3)c2C#N)C1 | -98.4* | 35.7% | . | -29.2% | -8.5% | .
Cc1ccc(-c2nn(-c3ccc(F)cc3)c3c2cnc2cc(F)c(F)cc23)cc1 | -2.8 | -7.4% | -5.4%[46.1 µM] | . | . | 4.2%[46.1 µM]
CCOc1ccccc1O[C@@H](c1ccccc1)[C@@H]1CNCCO1 | . | . | . | -1.6% | . | .

Compound activity (PubChem BioAssay)
